Screens deposited in PubChem by The Scripps Research Institute Molecular Screening Center.
An excerpt weighted towards active compounds, which were near 3.5% of everything screened.
FBW7 act = human FBW7 E3 ligase activation, primary screen | Q969H0 | AlphaScreen FBW7–phospho-cyclin E peptide binding, activator screen | normalized activity (activation), % at 26.1 µM | 650,000 compounds, 0.13% hits | AID 1259310; in the data active = normalized activity above about 1.9%;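 note: purified mutant Fbw7 with reduced substrate affinity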
TEAD-YAP inh = TEAD-YAP interaction inhibition; inhibition, % at 9.12 µM; HEK-TIYL cells, TEAD-Gal4/YAP UAS-luciferase luminescence; 640,000 compounds, 1.4% hits; in the data active = inhibition above about 32%;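 note: 0% = median of test compound wells and 100% = reference inhibitor wells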
GPR151 activ = activates the human receptor GPR151 | Q8TDV0 | PathHunter beta-arrestin GPR151 cells, luminescence | activation, % at 11.2 µM | 650,000 compounds, 1% hits; in the data active = activation above about 4.9%;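 note: 0% = median of compound wells and 100% = cells with positive control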
Target sequence (Q8TDV0 whole entry, looked up): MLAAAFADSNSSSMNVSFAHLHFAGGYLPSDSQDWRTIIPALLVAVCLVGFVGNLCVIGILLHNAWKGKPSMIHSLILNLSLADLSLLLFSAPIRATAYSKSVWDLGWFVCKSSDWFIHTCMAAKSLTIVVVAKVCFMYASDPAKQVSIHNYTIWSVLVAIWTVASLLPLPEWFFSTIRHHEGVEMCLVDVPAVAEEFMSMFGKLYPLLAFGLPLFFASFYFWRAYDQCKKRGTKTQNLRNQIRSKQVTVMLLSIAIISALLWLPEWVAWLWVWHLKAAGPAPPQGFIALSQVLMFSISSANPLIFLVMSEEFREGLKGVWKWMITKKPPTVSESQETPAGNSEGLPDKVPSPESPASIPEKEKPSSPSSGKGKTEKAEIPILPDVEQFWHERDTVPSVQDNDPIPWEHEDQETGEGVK
MITF inh = blocks human microphthalmia-associated transcription factor; AlphaScreen MITF homodimerization, bead proximity signal; inhibition, % at 2.6 µM; 650,000 compounds, 0.91% hits; AID 1259374; in the data active = inhibition above about 50%;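 note: 0% = vehicle wells with protein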
GPR151 conf act = confirmation of human GPR151 activators; shares compounds with GPR151 activ; GPR151 PathHunter beta-arrestin cells, luminescence, 90 min; % of EA-reagent control over plate median; activation, % at 11.2 µM; 6,700 tested, under 10 active; AID 1508609;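 active = mean percent activation across replicates above the confirmation screen cutoff of 4.91%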
GPR119 ag = counter-screen for GPR151 activators: effect on human GPR119; shares compounds with GPR151 activ; GPR119 PathHunter beta-arrestin cells, luminescence, 90 min; 0 = compound-well median, 100 = enzyme-acceptor control; activation, % at 11.2 µM; 6,700 compounds, 0.3% hits;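 active = mean percent activation in the counterscreen above 29.09%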;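 note: counterscreen on off-target GPR119 to flag nonselective hits from the GPR151 activator screen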
Starred values were filed as active, the others as inactive; nt = no result shown.

SMILES	FBW7 act	TEAD-YAP inh	GPR151 activ	MITF inh	GPR151 conf act	GPR119 ag
COC(=O)c1cc(-c2ccccc2)sc1NC(=O)CN1C(=O)c2ccccc2C1=O	0	5	15*	6	0	2
CC1=C(C(=O)N2CCOCC2)C(c2ccc(OC(F)F)cc2)NC(=O)N1 (configuration not stated)	0	-11	0	-6	nt	nt
COc1ccccc1C(=O)Nc1ccc2c(C)cc(=O)oc2c1	0	-65	17*	13	-1	-6
COc1cccc(OC)c1C(=O)NC(=S)Nc1ccc(Br)cn1	0	-17	-1	-2	nt	nt
CCc1ccc2nc(N3CCC(C(=O)N4CCc5ccccc54)CC3)sc2c1	0	1	0	8	nt	nt
CCOC(=O)c1cc(C(=O)NNC(=O)/C=C/C(=O)O)c(C)nc1C	0	-2	5.3*	6	0	-5
COc1cc(/C=C2/SC(=Nc3cccc(C)c3)NC2=O)ccc1OCc1ccccc1C#N	0	18	0	1	nt	nt
CCOC(=O)c1c(NC(=O)COc2c(F)c(F)cc(F)c2F)sc2c1CCCC2	1	8	5.0*	13	1	9
Cc1nc2c(nnn2Cc2ccccc2)c(=O)n1Cc1ccccc1	0	10	10*	-4	0	5
COc1ccc(N2CC(CNS(=O)(=O)c3ccccc3Cl)CC2=O)cc1 (configuration not stated)	0	1	-2	16	nt	nt
Cn1ccc2cc(-c3cc(C(=O)NC4CC4)ccn3)ccc21	0	10	22*	12	0	0
O=C(Nc1nc(-c2ccncc2)cs1)c1ccc(S(=O)(=O)N2CCCCC2)cc1	0	-2	0	5	nt	nt
COc1ccccc1/C=C1/SC(=O)NC1=O	0	-4	1	2	nt	nt
O=C(Nc1onc2c1CCCC2)c1ccc(F)cc1	0	-1	-6	-6	nt	nt
Nc1nonc1/C(=N\OCc1ccc(Cl)cc1Cl)N1CCOCC1	1	6	-1	-2	nt	nt
COC(=O)c1ccc(/C=C2\NC(=S)N(c3ccc(OC)cc3)C2=O)cc1	0	12	6.7*	5	0	2
CC(C)CCNC(=O)C1CC(=O)N(C2CCCCCC2)C1 (configuration not stated)	0	0	10*	1	0	2
CCn1c(Cc2ccccc2)nnc1SCC(=O)N1CCCCC1	0	2	6.3*	7	0	4
Cc1cc(C)nc(N2CCC(C(=O)Nc3ccccc3C)CC2)n1	0	4	0	5	nt	nt
O=C1C(Cl)=C(Nc2cccc(O)c2)C(=O)N1c1ccc(Cl)c(Cl)c1	0	20	-1	24	nt	nt
N#C/C(=C\c1ccc(-c2ccc(F)cc2)o1)C(=O)NCC1CCCO1 (configuration not stated)	0	1	5.5*	-3	-1	2
Cc1ccccc1-c1nnn(Cc2ccc(Cl)cc2Cl)n1	0	8	1	7	nt	nt
O=C(C1CCC(CNc2c(N3CCCC3)c(=O)c2=O)CC1)N1CCc2ccccc21 (configuration not stated)	0	-1	5.3*	11	-1	-15
COc1ccccc1NC1CC(=O)N(c2cccc(Cl)c2)C1=O (configuration not stated)	0	-9	9.1*	2	0	4
Cc1cc(Cl)ccc1N(CC(=O)Nc1ccccc1Cl)S(C)(=O)=O	0	4	1	-3	nt	nt
SMILES	FBW7 act	TEAD-YAP inh	GPR151 activ	MITF inh	GPR151 conf act	GPR119 ag
O=C(CCc1ccccc1)N1CCc2c(nc(N3CCCC3)[nH]c2=O)C1	0	2	4	13	nt	nt
O=C(Nc1ccc([N+](=O)[O-])cc1)c1ccc(N2C(=O)c3ccc([N+](=O)[O-])cc3C2=O)cc1	0	-6	0	8	nt	nt
COc1cc2c(cc1OC)CN(CCC(c1ccccc1)c1ccccc1)CC2	0	-6	-1	-3	nt	nt
COc1ccc2c(c1)CCN(C(=O)c1nnn(-c3nc4c(s3)CCCC4)c1C)C2	0	16	3	6	nt	nt
CCN(CC)C(=O)c1sc(NC(=O)c2cccnc2)c(C(=O)OC)c1C	0	-3	0	14	nt	nt
Cc1cc(C)c(S(=O)(=O)Nc2cc3c4c(c2)CC(=O)N4CCC3)c(C)c1	0	5	5.0*	2	0	-3
O=C(NNc1ccccn1)Nc1ccc(Cl)cc1	0	-8	6.5*	-3	0	0
FC(F)(F)c1ccc(Cl)c(NC2=NCCCCC2)c1	0	3	6.1*	11	-1	-8
O=C(/C=C/c1ccccc1)NCCOC(=O)Nc1ccccc1	1	-1	9.8*	11	1	5
CN(CCC1CCOCC1)c1nc2nonc2nc1NCc1ccccc1	0	-5	0	2	nt	nt
CCOC(=O)C1=C(C)NC2=C(C(=O)CC(c3ccc(Cl)cc3)C2)C1c1cccc(OC)c1OC (configuration not stated)	1	7	21*	6	-1	-8
C/C(=N\Nc1ccc(C)cc1)c1ccc(-n2ccnc2)cc1	0	-9	2	9	nt	nt
CCN(CC)C(=O)c1sc(N)c(C(=O)OC(C)C)c1C	0	0	16*	12	0	3
CC(c1ccccc1)N1C(=O)C2C(C(=O)Nc3ccc(Cl)cc3)C3C=CC2(O3)C1C(=O)NC1CCCCC1 (configuration not stated)	0	4	5.2*	-1	0	1
O=C(NCCCO)/C(=C\c1ccco1)NC(=O)c1ccc(Br)cc1	0	9	-1	6	nt	nt
CC(c1ccon1)N(C)Cc1c(C(=O)N(C)CCc2ccccc2)nc2sccn12 (configuration not stated)	0	2	0	-5	nt	nt
COc1ccc(N=C2SC(CC(=O)Nc3ccc(OC)cc3OC)C(=O)N2C)cc1 (configuration not stated)	0	0	6.6*	-4	4	2
O=C(Nc1ccc(Cl)c(-c2nc3ccccc3o2)c1)c1ccc([N+](=O)[O-])o1	0	14	1	-1	nt	nt
CCCCNCCCOc1ccc(OC)cc1	0	-5	0	-4	nt	nt
COc1ccccc1-c1nnc(SCC(=O)Nc2ccc(F)c(F)c2F)o1	0	-30	-1	1	nt	nt
COc1cc(CNCc2cccc(OC)c2OC)cc(OC)c1	0	3	1	21	nt	nt
O=C(O)c1cc2nc(-c3ccc(Cl)c(Cl)c3)cc(C(F)(F)F)n2n1	0	11	-2	4	nt	nt
COc1ccc(OC)c(C2NC(C(=O)O)C3C(=O)N(c4ccccc4)C(=O)C23)c1 (configuration not stated)	0	-9	5.2*	-7	0	7
O=C(NC(=S)NNc1ccccc1)c1cc2ccccc2oc1=O	0	8	5.5*	17	1	13
CC(C)c1ccc(Cn2ccc3c4c(N)nc(NC5CC5)nc4ccc32)cc1	0	nt	6.5*	-4	6.5*	106*
Cc1ccc(-c2ncn(-c3ccc(Nc4nccc(-c5cccc(-n6cncn6)c5)n4)cc3)n2)cn1	0	1	3	14	nt	nt
